These results are taken from the supplement of paper PMC10981050.

Several values for one entry are separate records, joined by “and”; a condition that tells them apart may be missing. Equal entries are not always repeated. Structures can show the parent of a compound that is named as a salt.

One assay has as its system K562. Nature of the assay: cell viability relative to vehicle control; higher = less cytotoxic. As to conditions: 10 µM; SRSF2 genotype: SRSF2 P95H/wt. An outline of the steps: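 After removal of identity-inconsistent compounds, the Selleck bioactive, kinase and epigenetic probe libraries were screened on CRISPR-edited mutant clones and isogenic wild-type clones of four leukaemia lines. Plates were 384-well, each well holding 2000 cells in 50 µL medium and receiving a single 10 µM acoustically dispensed dose. CellTiter-Glo luminescence was read 48 h later, after the supernatant was taken off. Genedata Screener was used to express viability as percent of the on-plate vehicle control.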
For orientation: cell viability means a read-out of living cells in per cent, often relative to untreated cells. Turning to `CCOc1ccc(Cc2cc([C@@H]3O[C@H](SC)[C@@H](O)[C@H](O)[C@H]3O)ccc2Cl)cc1` [Sotagliflozin (LX4211)], the cell viability is 84.2% and 86%.
Same read-out and setting: the same measure for `c1cc(CN2CCCNCCNCCCNCC2)ccc1CN1CCCNCCNCCCNCC1` [Plerixafor]: 93.9% and 99.1%; for `Nc1ncnc2c1ncn2C(C=O)OC(C=O)CO` (centres undefined) [Adenosine Dialdehyde (ADOX)]: 67.4% and 74.4%.
With `COc1ccc(CNc2nc(N3CCC[C@H]3CO)ncc2C(=O)NCc2ncccn2)cc1Cl` [Avanafil], the cell viability is 96.2% and 96.6%.
With `CC(C)=CC(O)C/C(C)=C/COc1c2ccoc2cc2oc(=O)ccc12` (centres undefined) [Notopterol], the cell viability was 72.4% and 82.5%.
Regarding `Cc1nc(N(C)C(=O)Cc2ccc(-c3ccccn3)cc2)sc1S(N)(=O)=O` [Pritelivir (BAY 57-1293)], the cell viability is 99.6% and 99.5%.
The same measure, in the same setting: next, `C[C@@H](CN1CC(=O)NC(=O)C1)N1CC(=O)NC(=O)C1` [Dexrazoxane]: 113% and 103%; `O=C(O)[C@H]1O[C@@H](Oc2cc3oc(-c4ccc(O)cc4)cc(=O)c3c(O)c2O)[C@H](O)[C@@H](O)[C@@H]1O` [Scutellarin]: 103% and 99.4%; `CC(C)=CCCC(C)(O)C1CCC2(C)C1C(O)CC1C3(C)CCC(O)C(C)(C)C3C(OC3OC(CO)C(O)C(O)C3OC3OC(C)C(O)C(O)C3O)CC12C` [(20S)Ginsenoside Rg2]: 102% and 108%.
Still for that read-out and setting: next, `C=CC(=O)N[C@H]1CCOC[C@H]1Nc1ncc2cc(-c3c(Cl)c(OC)cc(OC)c3Cl)ccc2n1`: 78.2% and 81.3%; `C=C[C@]1(C)C[C@@H](OC(=O)CSC(C)(C)CNC(=O)[C@H](N)C(C)C)[C@]2(C)[C@H](C)CC[C@]3(CCC(=O)[C@H]32)[C@@H](C)[C@@H]1O` [Valnemulin HCl]: 83.2% and 84.6%.

The same assay, now with this note: 10 µM; SRSF2 genotype: SRSF2 wt/wt.
In the case of `COc1ccc2c(c1)c(CC(=O)OCC(=O)O)c(C)n2C(=O)c1ccc(Cl)cc1` [Acemetacin (Emflex)], the cell viability was found to be 93.5%.
Same read-out and setting: next, `CC(c1cc2ccccc2s1)N(O)C(N)=O` (centres undefined) [Zileuton]: 99.1%.
The same measure, in the same setting: the same measure for `COc1ccc(C(=O)CC(=O)c2ccc(C(C)(C)C)cc2)cc1` [Avobenzone (Parsol 1789)]: 91.8%.
As to `CNC(=O)[C@H](Cc1ccccc1)NC(=O)[C@H](CC(C)C)[C@H](CSc1cccs1)C(=O)NO` [Batimastat (BB-94)], the cell viability came out at 75%.
As to `Nc1ncnc2c1c(-c1cccc(OCc3ccccc3)c1)cn2C1CC(CN2CCCC2)C1` (centres undefined), the cell viability was 88.4%.
On the same count and under the same terms, next, `C=C1C[C@@]23CC[C@H]4[C@@](C)(CCC[C@@]4(C)C(=O)O)[C@@H]2CC[C@@H]1C3` [Kaurenoic acid]: 107%.
With `CC(C)[C@H](NC(=O)[C@H](CC(=O)O)NC(=O)[C@H](CCCCN)NC(=O)[C@@H](N)CCCN=C(N)N)C(=O)N[C@@H](Cc1ccc(O)cc1)C(=O)O` [Thymopentin], the cell viability was found to be 87%.
On the same count and under the same terms, the same measure for `C=CC(=O)Nc1cccc(Nc2nc(Nc3ccc(NC4CN(CCF)C4)cc3OC)ncc2C(F)(F)F)c1`: 64.8%; for `CC1(C)O[C@@H]2[C@@H](CO[C@@]3(COS(N)(=O)=O)OC(C)(C)O[C@@H]23)O1` [Topiramate]: 99.3%.
On to `O=S(=O)(NCCSSCCNS(=O)(=O)c1cc(Cl)ccc1Cl)c1cc(Cl)ccc1Cl`, for which the cell viability came out at 69.5%.
`COC(=O)CCC(C)C1CCC2C3C(O)CC4CC(O)CCC4(C)C3CC(O)C12C` (centres undefined) [Methyl Cholate]: the cell viability amounted to 101%.
`COc1ccc(C2=NC(c3ccc(Cl)cc3)C(c3ccc(Cl)cc3)N2C(=O)N2CCNC(=O)C2)c(OC(C)C)c1` (centres undefined) [Nutlin-3b]: the cell viability turned out to be 89.3%.
`Clc1ncnc2nc[nH]c12` [6-Chloropurine]: the cell viability came out at 82.7%.
Regarding `CCC1=C[C@@H]2CN(C1)Cc1c([nH]c3ccccc13)[C@@](C(=O)OC)(c1cc3c(cc1OC)N(C)[C@H]1[C@@](O)(C(=O)OC)[C@H](OC(C)=O)[C@]4(CC)C=CCN5CC[C@]31[C@@H]54)C2` [Vinorelbine Tartrate], the cell viability turned out to be 31.6%.
Same read-out and setting: the same measure for `Cc1nccn1CC1CCc2c(c3ccccc3n2C)C1=O` (centres undefined) [Ondansetron hydrochloride (Zofran)]: 93.8%; for `CC(C)=CCCC(C)(O)C1CCC2(C)C1C(O)CC1C3(C)CCC(O)C(C)(C)C3CCC12C` [(20S)-Protopanaxadiol]: 107%; for `C[C@@H]1O[C@@H](O[C@@H]2[C@@H](O)[C@H](OCCc3ccc(O)c(O)c3)O[C@H](CO)[C@H]2OC(=O)/C=C/c2ccc(O)c(O)c2)[C@H](O)[C@H](O)[C@H]1O` [Verbascoside]: 87.4%.
On to `C=C1C[C@@]23CC[C@H]4[C@@](C)(CCC[C@@]4(C)C(=O)O)[C@@H]2CC[C@]1(O[C@@H]1O[C@@H](CO)[C@@H](O)[C@H](O)[C@@H]1O[C@@H]1O[C@@H](CO)[C@@H](O)[C@H](O)[C@@H]1O)C3` [Steviolbioside], for which the cell viability was determined as 107%.
